Bioassay records from PubChem BioAssay.
HT1080NT lethal = qHTS for induction of synthetic lethality in tumor cells producing 2HG: qHTS for the HT-1080-NT fibrosarcoma cell line; HT-1080-NT fibrosarcoma viability, CellTiter-Glo ATP luminescence, 48 h; Potency, µM (titrated, usually from 46.1 µM), without a hit: top-dose activity, negative = less viability, actives largely listed as cytotoxic; 360,000 tested, 1.6% active; AID 686970, 2013;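 also: NT is the 2HG producing partner of a matched IDH1 knockdown line; potency is read from the fitted curve at half-maximal effect; 0% = DMSO-treated cells and -100% = media-only wells without cells; nearly all actives have a fitted effect of over 55% in size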
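Toxicity toward the 2HG-producing NT line was scored as %Activity, normalised to DMSO and no-cell wells, from CellTiter-Glo luminescence after 48 hours' treatment.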
HT1080 IDH1KD tx = qHTS for induction of synthetic lethality in tumor cells producing 2HG: qHTS for the HT-1080-IDH1KD cell line; HT-1080 IDH1 knockdown viability, ATP luminescence, 48 h; Potency, µM (series often up to 46.1 µM), for inactives: at the highest dose activity, negative = toxicity, actives largely listed as cytotoxic; 360,000 tested, 2% active; AID 686971, 2013;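 also: potency is read from the fitted curve at half-maximal effect; 0% = DMSO wells and -100% = cell-free medium wells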
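In this qHTS, HT-1080 cells depleted of IDH1 are exposed for 48 h at 37 °C to compound titrations. Toxicity is scored from CellTiter-Glo luminescence, with DMSO as full viability and medium alone as none.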
ELG1 DNA repair = qHTS screen for small molecules that inhibit ELG1-dependent DNA repair in human embryonic kidney (HEK293T) cells expressing luciferase-tagged ELG1. Potency, µM (titrated, usually from 46.1 µM), inactives show top-dose activity change, negative = inhibition, usual class: inhibitors. AID 504467, 2011. 330,000 tested, 2.3% active. HEK293T ELG1-luciferase reporter, luminescence, 16 h; DNA damage induced by 5-fluorouridine; also: potency is read from the fitted curve at half-maximal effect; nearly all actives have a fitted effect of over 55% in size
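Luminescence from the luciferase reporter, measured 30 min after ONE-Glo reagent at room temperature, was the read-out. Beforehand, 2,000 cells per well were exposed for 16 hr at 37 °C to 5-fluorouridine together with compound or vehicle.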
IL1B secr inh = qHTS for Inhibitors of Inflammasome Signaling: IL-1-beta AlphaLISA Primary Screen. THP-1 LPS/ATP IL-1B secretion, AlphaLISA, 16 h; active compounds read low. activity change, % at 57.5 µM. 360,000 tested, 4.7% active. AID 743279, 2014; in the data active = activity change below about -50%; inconclusive = mostly about -30% to -49%
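THP-1 cells pretreated 1 hr with compounds (up to 57.5 uM final), then stimulated with LPS (250 ng/mL final) plus ATP (1.25 mM final); secreted IL-1B measured by AlphaLISA after 16 hr, decreased signal indicating inhibition.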
TDP1 cell CPT = qHTS for Inhibitors of human tyrosyl-DNA phosphodiesterase 1 (TDP1): qHTS in cells in presence of CPT | chicken DT40 Tdp1-/-;hTDP1 cells + 20 nM CPT, ATP luminescence, 48 h | Potency, µM (series often up to 46.2 µM), for the others: at the top dose activity change, negative = growth inhibition, hits mostly inhibitors | 420,000 tested, 12% active | AID 686979, 2013; also: potency is read from the fitted curve at half-maximal effect; nearly all actives have a fitted effect of over 55% in size
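Chicken DT40 Tdp1-/- cells stably complemented with human TDP1 were seeded at 400 cells/well in medium containing 20 nM camptothecin, exposed to pin-transferred compounds, and grown at 37 °C for at least 48 hr. Viability was read as ATP luminescence.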
TDP1 cell noCPT = qHTS for Inhibitors of human tyrosyl-DNA phosphodiesterase 1 (TDP1): qHTS in cells in absence of CPT; DT40 Tdp1-/- hTDP1 cells, no CPT, ATP luminescence, 48 h; Potency, µM (top dose mostly 46.2 µM), for the others: top-dose activity change, negative = growth inhibition, most hits filed as inhibitors; 420,000 tested, 15% active; AID 686978, 2013; also: potency is read from the fitted curve at half-maximal effect; nearly all actives have a fitted effect of over 55% in size
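Growth of hTDP1-complemented DT40 Tdp1-knockout cells is measured by ATP luminescence after at least 48 hr compound exposure at 37 °C, with DMSO substituting for the 20 nM CPT used in the parallel screen.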
Active calls of the source: *; ? = inconclusive; . = not tested or not shown; ! = not active in a repeat; [ ] = dose if it differs, or a comment. In the library only some 19% were active in any assay of this set; here they are far more common. Unless noted, calls follow the shape of the dose curve; as a rule, active = well fitted curve in the direction sought with a large enough effect; inconclusive = small, poorly fitted or top-dose-only effect, or another doubt; inactive = no such curve, though single readings can be large; an effect the other way counts as inactive or inconclusive. Unless noted, % is scaled to controls: 0 for no effect and ±100 for the full control effect.

SMILES | HT1080NT lethal | HT1080 IDH1KD tx | ELG1 DNA repair | IL1B secr inh | TDP1 cell CPT | TDP1 cell noCPT
COc1ccc(CN2C[C@@H](CO)O[C@@H](n3cnc4c(NCc5ccc(F)cc5)ncnc43)C2)cc1 | -3% | -19% | . | 28 | ? | ?
Cc1ccc(C(=O)NCC(=O)Nc2ccncc2)cc1 | 3% | 2% | -1% | 0 | ? | -13%
Cc1cccc(NC2=CC(c3cccc(Br)c3)N(c3cccc(C)c3)C2=O)c1 (stereo unspecified) | . | . | . | . | ? | 8.2µM*
CC(C)OC(=O)CN1C(=O)S/C(=C/c2ccc(N3CCCCC3)o2)C1=O | ? | 11µM* | ? | -104* | 16µM* | 20µM*
CCn1c(=O)[nH]c2cc(C(=O)Nc3cc(C)cc(C)c3)ccc2c1=O | 11% | 11% | ? | -6 | -17% | ?
O=C(CCc1nc2ccccc2c(=O)[nH]1)NNC(=O)COc1ccc(Br)cc1 | -1% | 0% | 1% | 15 | ? | -2%
CCOC(=O)C1(CCCc2ccccc2)CCN(C(=O)c2cc(C)nn2CC)CC1 | ? | -12% | ? | 9 | 18µM* | 9.2µM*
CC1CCN(C(=O)CSc2nc(C3CC3)nc3ccccc23)CC1 | -13% | -17% | 1% | ? | ? | ?
Cc1ccc(CNS(=O)(=O)c2cc(Br)cc3c2N(C(=O)C2CC2)CC3)cc1 | . | . | . | . | -10% | -23%
c1ccc(-c2nc3ccccc3[nH]2)nc1 | -11% | -21% | ? | -9 | ? | 16µM*
Cc1ccc(-n2c(COc3ccccc3)n[nH]c2=S)cc1 | 6% | 29% | 3% | 18 | 8% | 10%
O=C1C=C(c2ccc(O)cc2)C[C@@H](c2ccc(Cl)cc2)C1 | -9% | -18% | -25% | -75* | ? | ?
CCc1ccccc1-n1nnc(-c2nc(-c3ccccc3F)no2)c1C | . | . | . | . | -27% | ?
O=C(NNC(=O)C12CC3CC(CC(C3)C1)C2)c1cnccn1 | -6% | -19% | -18% | 31 | ? | ?
CCOC(=O)Cc1ccc(NC(=O)n2ncc3cc(Cl)ccc32)cc1 | . | . | . | . | -1% | 6%
COc1ccc(OCC(=O)N(C)CC2COc3ccccc3O2)cc1 (stereo unspecified) | -11% | -9% | 14% | -5 | 18µM* | ?
Cn1cnnc1SCCOc1ccc(Cl)cc1 | -1% | -2% | ? | -80* | -21% | -2%
Cc1cccn2c(=O)c3cc(C#N)c(=NC(=O)c4ccco4)n(Cc4ccco4)c3nc12 | 8% | ? | 0% | 44 | -7% | ?
C=C(C)Cn1c(=O)c2c(nc3n2CCN3c2cc(C)cc(C)c2)n(C)c1=O | . | . | . | . | -24% | 23µM*
COc1cc(OC)cc(C(=O)NN(CCC#N)C2=NS(=O)(=O)c3ccccc32)c1 | 14% | 13% | 10% | -8 | 3% | 10%
COc1ccc(C(=O)OCc2cc(=O)n3c(C)csc3n2)cc1F | 12% | 8% | ? | 25 | ? | ?
COc1ccc(C(=O)N2CCOC2CNC(=O)C(=O)NCc2ccc3c(c2)OCO3)cc1 (stereo unspecified) | 2% | 10% | -2% | 9 | 5% | 0%
Cc1ccc(S(=O)(=O)c2nnn3c2nc(N2CCN(c4cccc(C)c4C)CC2)c2ccccc23)cc1C | . | . | . | . | -8% | 0%
CCN(CC)CCNCc1ccc(-c2ccc(Cl)cc2)o1 | 16µM* | ? | -1% | -4 | ? | ?
Cc1nc2cc(C(=O)O)ccc2n1-c1ccc(C(C)C)cc1 | . | . | . | . | 2% | -11%
SMILES | HT1080NT lethal | HT1080 IDH1KD tx | ELG1 DNA repair | IL1B secr inh | TDP1 cell CPT | TDP1 cell noCPT
CCN(c1ccccc1)S(=O)(=O)c1cccc(C(=O)NCc2ccncc2)c1 | -12% | -4% | -10% | 10 | -25% | ?
NS(=O)(=O)c1ccc(F)c(C(=O)O)c1 | 18% | 14% | -1% | -8 | 0% | 1%
Cc1ccc(C(=O)Nc2ccc(S(=O)(=O)NCc3ccco3)cc2)cc1 | ? | ? | ? | 10 | ? | ?
CSC1=NC(C)(C)C=C(/C=C/c2ccc(Cl)cc2)N1 | 23µM* | ? | -13% | -101* | 21µM* | 16µM*
CCOC(=O)[C@H]1[C@H]2COc3ccc(Cl)cc3[C@@H]2N2C(=O)[C@@H](C)NC(=O)[C@@]12C | 14% | 14% | 10% | -1 | ? | -10%
COc1ccc(N(CC(=O)N2CCN(c3cccc(Cl)c3)CC2)S(=O)(=O)c2c(C)noc2C)cc1 | 0% | -8% | -9% | -13 | 16µM* | 18µM*
CCOC(=O)C1=C(CSCc2ccccc2)NC(=O)NC1c1cc(C)ccc1C (stereo unspecified) | ? | ? | ? | -51* | ? | ?
O=C(Nc1ccc(C(=O)N2CCCCC2)cc1)c1ccccc1 | -11% | -18% | . | -13 | -15% | -18%
COc1cccc(-c2nnc(-c3ccccc3NC(=O)c3ccc(C(C)(C)C)cc3)o2)c1 | 0% | 5% | 22% | 2 | 5% | -7%
O=C(C1=C(Nc2ccccc2)c2ccccc2S(=O)(=O)N1)c1ccccc1 | -4% | 7% | 16µM* | 10 | ? | ?
O=C(CSc1nc2ccccc2nc1Cc1ccc(Cl)cc1)N1CCN(c2ccccc2)CC1 | . | . | . | . | -9% | ?
